PubChem BioAssay (EPA / NIEHS)
Inconclusive results are not listed. Active and inactive are the calls of the source. How the source made its calls: active means hit-call score of the fitted dose curve at least 0.9, where 1 is the maximum; inconclusive means response in the unintended direction; inactive means score below 0.9.

Biological target: PGR (gene 5241) (UniProt P06401)
Experiment: NVS_NR_hPR: NovaScreen (NVS) Nuclear Receptor Binding Assay for human Progestron Receptor (PR) (AID 2283360);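 further: active means loss of bound radioligand signal versus DMSO baseline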
Summary of the method: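 T47D-derived receptor preparation, cell-free, with tritiated or iodinated radioligand displacement measured by scintillation 18 h post-dosing. Single 25 uM duplicate screen, then concentration series; signal loss relative to DMSO.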

Chain of PGR (gene 5241) (P06401 whole entry, looked up): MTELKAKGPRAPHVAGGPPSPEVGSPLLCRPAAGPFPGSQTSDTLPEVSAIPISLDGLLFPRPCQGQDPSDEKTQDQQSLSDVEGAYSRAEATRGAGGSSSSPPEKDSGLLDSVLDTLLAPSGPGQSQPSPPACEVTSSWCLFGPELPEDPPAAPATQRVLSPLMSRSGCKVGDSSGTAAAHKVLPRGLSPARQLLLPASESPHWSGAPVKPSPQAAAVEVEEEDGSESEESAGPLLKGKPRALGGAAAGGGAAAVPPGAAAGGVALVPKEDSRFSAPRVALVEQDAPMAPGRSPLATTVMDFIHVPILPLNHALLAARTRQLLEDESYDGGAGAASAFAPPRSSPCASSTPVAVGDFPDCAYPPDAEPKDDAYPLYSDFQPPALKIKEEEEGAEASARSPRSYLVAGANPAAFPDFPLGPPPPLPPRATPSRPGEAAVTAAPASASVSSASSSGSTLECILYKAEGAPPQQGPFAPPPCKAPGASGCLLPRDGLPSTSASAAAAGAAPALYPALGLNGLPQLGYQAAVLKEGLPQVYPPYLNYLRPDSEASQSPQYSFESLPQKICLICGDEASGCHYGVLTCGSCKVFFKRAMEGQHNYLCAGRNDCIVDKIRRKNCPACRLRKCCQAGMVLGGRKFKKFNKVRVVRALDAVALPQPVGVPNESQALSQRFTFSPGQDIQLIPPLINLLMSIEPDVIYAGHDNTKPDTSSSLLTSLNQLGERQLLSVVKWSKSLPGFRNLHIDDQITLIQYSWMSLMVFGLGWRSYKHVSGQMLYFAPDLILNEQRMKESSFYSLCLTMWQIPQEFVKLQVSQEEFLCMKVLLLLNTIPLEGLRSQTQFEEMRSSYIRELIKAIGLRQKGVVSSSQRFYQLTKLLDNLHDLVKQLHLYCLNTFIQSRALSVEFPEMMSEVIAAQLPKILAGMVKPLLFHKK

outcome, inactive:
CC(=O)OCCC(C)C, CNCc1ccc(NC(=O)c2c[nH]c3c2C(=O)CCC3)cc1, CC(C)(O)c1coc(S(=O)(=O)NC(=O)Nc2c3c(cc4c2CCC4)CCC3)c1, Cc1c(-c2cccnc2)c2ccccc2n1CCCCC(=O)O, C1N2CN3CN1CN(C2)C3

Biological target: Retinoic acid receptor alpha (Homo sapiens) (UniProt P10276)
Experiment: NVS_NR_hRARa_Agonist: NovaScreen (NVS) Nuclear Receptor Binding Assay for human Retinoic Acid Alpha Receptor Agonism (RAR) (AID 2283361)
Experimental: NVS_NR_hRARa_Agonist is a biochemical, single-readout assay that uses extracted gene-proteins in a cell-free assay. Measurements were taken 2 hours after chemical dosing in a 384-well plate.NVS_NR_hRARa_Agonist is one of one assay component(s) measured or calculated from the NVS_NR_hRARa_Agonist assay. It is designed to make measurements of fluorescent resonance energy transfer, a form of binding reporter, as detected with fluorescent resonance energy transfer signals by Time-Resolved Fluorescence Resonance Energy Transfer (TR-FRET) technology.Data from the assay component NVS_NR_hRARa_Agonist was analyzed into 1 assay endpoint. This assay endpoint, NVS_NR_hRARa_Agonist, was analyzed in the positive analysis fitting direction relative to DMSO as the negative control and baseline of activity. Using a type of binding reporter, gain-of-signal activity can be used to understand changes in the binding as they relate to the gene RARA. Furthermore, this assay endpoint can be referred to as a primary readout, because the performed assay has only produced 1 assay endpoint. To generalize the intended target to other relatable targets, this assay endpoint is annotated to the nuclear receptor intended target family, where the subfamily is non-steroidal.
Binding assays used specific radioligands (tritiated, iodinated) with non-radioactive competitive displacement ligands in agonist or antagonist protocols (as indicated) and various reference compounds and inhibitors to titrate specific binding to receptors and transporters. Most enzyme assays (CYPs, kinases, phosphatases, proteases, HDACs) used recombinant protein and specific substrates (fluorescence mostly, some colorimetric and radioactive) and inhibitors, followed by a biochemical separation of substrate and product. All assays for the biochemical HTS were initially run in duplicate at a single concentration (10 uM for CYP450 assays and 25 uM for all others). […] Each assay was run with positive and negative controls, and concurrent controls on every plate. The follow-up (secondary) screen tested active chemical-pairs in concentration series, as well as a few additional assays not tested in the primary screen, some selected negative inactives, and several cases re-run in the concentration series for confirmatory purposes.

Chain of Retinoic acid receptor alpha (Homo sapiens) (P10276 whole entry, looked up): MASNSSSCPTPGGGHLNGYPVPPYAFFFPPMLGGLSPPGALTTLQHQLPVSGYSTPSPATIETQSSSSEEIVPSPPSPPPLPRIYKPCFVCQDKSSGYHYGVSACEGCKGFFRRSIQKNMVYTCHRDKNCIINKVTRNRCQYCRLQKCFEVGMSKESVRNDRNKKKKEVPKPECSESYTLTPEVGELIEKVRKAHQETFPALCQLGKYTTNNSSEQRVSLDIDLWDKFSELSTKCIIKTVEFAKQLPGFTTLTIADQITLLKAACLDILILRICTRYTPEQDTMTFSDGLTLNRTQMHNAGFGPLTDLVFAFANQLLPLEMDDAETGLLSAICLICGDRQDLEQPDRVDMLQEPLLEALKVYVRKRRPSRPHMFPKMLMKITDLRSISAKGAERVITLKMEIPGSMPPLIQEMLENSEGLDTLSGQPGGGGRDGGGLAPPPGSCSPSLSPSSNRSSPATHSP

outcome, inactive:
Clc1nc(Cl)c(Cl)c(Cl)c1Cl, CC(C)CCCCCCCOC(=O)CCCCC(=O)OCCCCCCCC(C)C, Cn1c(=O)c2c(ncn2C)n(C)c1=O
